HPGD inh – inhibitors of human 15-hydroxyprostaglandin dehydrogenase (HPGD) | P15428 | purified HPGD, NADH fluorescence kinetic, PGE2 substrate | Potency, µM, hits mostly inhibitors | hit rate 4.3% among 150,000 | AID 894; active means well fitted inhibition curve with a large enough effect, not every such curve was filed as active; inconclusive means small, poorly fitted or top-dose-only effect, or another doubt; inactive means no such curve, though single readings can be large or run the other way
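NADH formation kinetics: reaction with 30 uM PGE2 and 1 mM NAD+ (final), 20 nM enzyme, Tris-HCl pH 8 with Tween 20, after 15 min compound preincubation at room temperature. Fluorescence change, last versus first of five reads.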
aGal spleen mod – inhibits or activates alpha-galactosidase in human spleen homogenate; AID 2107; Potency, µM (top dose mostly 80 µM), most hits filed as inhibitors; human spleen homogenate, 4MU-alpha-Gal fluorescence, 40 min; hit rate 0.008% among 240,000
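qHTS titration in buffer at pH 5.0. Alpha-galactosidase activity in spleen homogenate was measured via 4-methylumbelliferone release from 1 mM fluorogenic substrate after 40 min at 37C and a pH 10 stop. AC50 came from Hill fits of control-normalized data.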
GLA inh pH 4.5 – blocks human alpha-galactosidase A at pH 4.5 | purified enzyme, 4-MU-alpha-Gal fluorescence, pH 4.5 | 230,000 tested, under 10 active | activity change, negative = inhibition, % at 105 µM | AID 1467
PNC inhibitor – blocks assembly of the perinucleolar compartment | hit rate 3.1% among 140,000 | activity change (PNC), negative = inhibition, % at 10 µM | PC3M PTB-GFP, PNC prevalence imaging, 16 h; stronger effect = lower value | AID 2417;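 active means readout at or below -70, meaning at least 70% loss of cells showing the perinucleolar compartment, a nuclear body marking cancer cells; inconclusive means readout between -30 and a set limit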
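PC3M cells stably expressing PTB-GFP, 750–1000 cells/well, treated 16 h at 37 °C with compound (23 nl of library stock), in duplicate. After paraformaldehyde fixation and Hoechst stain, imaged at 20x; PNC prevalence scored by image analysis.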
12-hLO inh – blocks human 12-lipoxygenase activity; P18054; purified 12-hLO, xylenol orange hydroperoxide absorbance; Potency, µM (highest dose often 57.1 µM), most hits filed as inhibitors; hit rate 0.12% among 150,000; AID 1452; further: nearly all actives have a fitted effect of over 55% in size
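Hydroperoxide output read as Fe(III)-xylenol orange absorbance, 573-to-405 nm ratio, after 30 min reaction with 40 uM arachidonic acid. Enzyme: 150 nM purified human 12hLO, 15 min compound preincubation; 25 mM Hepes pH 7.0, room temperature.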
ALDH1A1 inh – ALDH1A1 (human) enzyme inhibition; Purified ALDH1A1, NADH fluorescence, propionaldehyde substrate; Potency, µM (highest dose often 75.3 µM), most hits filed as inhibitors; hit rate 7.3% among 220,000; AID 1030; active means well fitted inhibition curve with a large enough effect, not every such curve was filed as active; inconclusive means small, poorly fitted or top-dose-only effect, or another doubt; inactive means no such curve, though single readings can be large or run the other way
Target sequence (P00352 whole entry, looked up): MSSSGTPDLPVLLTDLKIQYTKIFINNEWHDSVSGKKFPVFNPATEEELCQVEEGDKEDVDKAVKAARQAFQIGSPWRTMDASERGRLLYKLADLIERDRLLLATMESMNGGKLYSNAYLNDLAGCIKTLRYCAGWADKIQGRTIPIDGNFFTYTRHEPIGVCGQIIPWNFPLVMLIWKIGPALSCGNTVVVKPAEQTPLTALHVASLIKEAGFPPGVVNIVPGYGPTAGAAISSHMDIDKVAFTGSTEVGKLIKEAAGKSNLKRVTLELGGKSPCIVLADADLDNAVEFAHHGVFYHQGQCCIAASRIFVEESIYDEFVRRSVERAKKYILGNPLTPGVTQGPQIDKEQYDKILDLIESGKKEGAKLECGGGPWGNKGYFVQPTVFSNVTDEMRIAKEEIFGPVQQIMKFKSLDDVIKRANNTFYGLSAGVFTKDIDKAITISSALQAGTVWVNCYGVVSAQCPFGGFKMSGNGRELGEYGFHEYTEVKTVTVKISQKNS
Hits are given with their value; n = inactive; u = inconclusive; x = no result given; [ ] = remark or other dose. Rows were chosen to be rich in hits. Some 10% of all compounds tested hit in one or more screens of this group. Unless noted, the call rests on the fitted dose curve; in most records, active means well fitted curve in the direction sought with a large enough effect; inconclusive means small, poorly fitted or top-dose-only effect, or another doubt; inactive means no such curve, though single readings can be large; an effect the other way counts as inactive or inconclusive.

SMILES	HPGD inh	aGal spleen mod	GLA inh pH 4.5	PNC inhibitor	12-hLO inh	ALDH1A1 inh
COC(=O)Nc1ccc(Cl)c(Cl)c1	x	n	x	x	x	x
COc1ccc(C2=CC(c3sccc3C)n3nnnc3N2)cc1 (configuration not stated)	n	n	n	n	n	2µM
O=C(N/N=C/c1cn(Cc2ccccc2)c2ccccc12)c1cccnc1	n	n	n	n	n	14µM
Cc1cc(C)c(C(N)=O)c(Nc2ccc3c(c2)OCCO3)n1	n	n	n	-100	n	n
N=c1nc(N2CCCCC2)cc(N)n1O	n	n	n	-114.6	n	n
Cc1cc(C(=O)O)c(C)n1-c1ccccc1	n	n	n	n	n	u
CC(=O)N1CCc2ccc(C(=O)CN3CCN(c4cccc(C)c4C)CC3)cc21	n	n	n	n	n	8.91µM
CC(C)OC(C)C	x	n	x	x	x	x
O=C(O)/C=C/C(=O)Nc1ccc(OCc2ccccc2)cc1	x	n	n	x	x	x
CN1CCN(c2nc(-c3ccoc3)nc3ccccc23)CC1	x	n	x	x	x	n
Cc1ccccc1C1c2[nH]c3ccccc3c2CCN1Cc1cccn1-c1ncccn1 (configuration not stated)	x	n	n	x	x	x
CCCCCCCCCC(=O)OCC(CO)OC(=O)CCCCCCCCC (configuration not stated)	n	n	n	x	n	n
O=C(COc1ccccc1)NNC(=S)NC(=O)c1ccccc1	x	n	n	x	x	22.4µM
O=S(=O)(NC1CCCC1)c1ccc(Br)s1	25µM	n	n	n	n	n
Cc1ccc(OCC(=O)OCCN2C(=O)c3ccccc3C2=O)cc1C	n	n	n	n	n	n
CCC(CC)n1[nH]c(=O)c2c(C)cc(C)nc21	n	n	n	-81.8	n	n
CC(=O)c1ccc(OC(=O)c2cc3ccccc3oc2=O)cc1	x	n	n	x	x	n
O=C(CSc1nc(-c2ccc(F)cc2)cs1)N1CCOCC1	n	n	n	n	n	u
Cc1cccc(C)c1NC(=S)Nc1ccc(Cl)c(Cl)c1	x	n	n	x	x	22.4µM
Cn1nnnc1SCC(=O)c1ccc2c(c1)OCCO2	x	n	n	x	x	u
COc1ccc(CC(=O)Nc2nc3ccccc3s2)cc1S(=O)(=O)N1CCOCC1	n	n	n	u	n	n
COc1ccc(O)c(C(=O)CC(=O)c2ccc(F)cc2)c1	n	n	n	n	u	n
O=C(c1ccccc1)N1CCN(C(=O)C23CC4CC(CC(C4)C2)C3)CC1	n	n	n	-127	n	25µM
CC1=C(C(=O)Nc2ccccc2)C(c2cccc([N+](=O)[O-])c2)Nc2nc3ccccc3n21 (configuration not stated)	n	n	n	u	n	n
CC(C)C(CC(=O)NCc1ccco1)c1ccco1 (configuration not stated)	14µM	n	n	n	n	u
SMILES	HPGD inh	aGal spleen mod	GLA inh pH 4.5	PNC inhibitor	12-hLO inh	ALDH1A1 inh
CC(C)(C)c1ccc(-c2nc(C=O)c3ccccn23)cc1	n	n	n	n	n	u
CCNc1ncc2nc(C)c(=O)n(Cc3cccc(OC)c3)c2n1	u	n	x	x	n	u
O=C(O)CCSc1ccccn1	x	n	n	x	x	u
O=C(c1ccco1)N1CCC2(CC1)CN(c1ccccc1)C2	n	n	x	x	n	14.1µM
CC1(C)COC(c2cc([N+](=O)[O-])ccc2Cl)=N1	n	n	n	n	n	n
CCOC(=O)C(C(=O)OCC)N(Cc1cc(OC)ccc1OC)C(=O)C1CC(CO[Si](C)(C)C(C)(C)C)=CN1C(=O)OC(C)(C)C (configuration not stated)	x	n	x	x	x	x
COc1ccccc1C(=O)NNC1CC(=O)N(c2ccc3c(c2)OCCO3)C1=O (configuration not stated)	n	n	n	n	n	n
COc1ccccc1CNc1ncnc2ccc(-c3ccccc3OC)cc12	x	n	x	x	x	u
CC1(C)OC(=O)C(=CNc2ccc(F)cc2)C(=O)O1	n	n	n	n	n	u
COc1ccc(/C=C2\N=C3CCCCCN3C2=O)cc1OC	n	n	n	n	n	14µM
Cc1cccc(Cn2c(N3CCc4ccccc4C3)nc3c2c(=O)[nH]c(=O)n3C)c1	n	n	n	n	n	n
COc1cc(NC(=S)N2CCN(c3ccccn3)CC2)c(OC)cc1Cl	28.2µM	n	n	n	n	u
O=C(CSC1CCCCC1)Nc1ccccc1Br	18µM	n	n	u	n	n
CCN1CCc2c(OCC(=O)N3CCCCC3)cccc2C1=O	x	n	n	x	x	n
COc1ccc(N(C2=NCCCS2)S(=O)(=O)c2ccc(C(C)(C)C)cc2)cc1	x	n	n	x	x	0.79µM
COc1ccc(OC)c(NC(=O)c2ccc(CSc3nnc(C)s3)cc2)c1	x	n	n	x	x	n
Cc1oc2c(c1C(=O)c1ccc(Cl)cc1)C(=O)C(=O)c1ccccc1-2	n	n	n	n	n	u
O=C(NCCSc1ccccc1)c1ccccc1Cl	13µM	n	n	n	n	n
COC(=O)N1CCC2(CCCN(c3ncccn3)C2)CC1	n	n	x	x	n	n
CC(C)(C)c1ccc(Cn2ccc(-c3ccc4c(c3)OCO4)n2)cc1	n	n	u	n	n	3.98µM
O=C(COc1ccccc1)N1CCN=C1c1ccccc1	n	n	n	n	n	n
Cn1c(=O)c2c(nc(CN3CCN(C(=O)c4ccco4)CC3)n2Cc2ccccc2F)n(C)c1=O	n	n	n	n	n	13µM
O=C(C1=C(O)/C(=C/c2ccc(O)cc2)CCC1)C(F)(F)F	n	n	n	n	u	0.079µM
Cc1ccc(N2C(=O)[C@@H]3[C@H](C2=O)[C@H]2C=CC=NN2[C@@H]3C(=O)Nc2ccccc2)cc1	x	n	n	x	x	25µM
COc1ccccc1OCC(=O)Nc1ccc(N2CCCCC2)cc1	x	n	n	x	x	n
SMILES	HPGD inh	aGal spleen mod	GLA inh pH 4.5	PNC inhibitor	12-hLO inh	ALDH1A1 inh
COCCNC(=S)N(Cc1cccs1)Cc1cc2cccc(C)c2[nH]c1=O	x	n	n	x	x	13µM
Cn1c(-c2sc3ccccc3c2Cl)n[nH]c1=S	20µM	n	n	n	n	u
c1csc(-c2nn3c(Cn4nnc5ccccc54)nnc3s2)c1	u	n	n	n	n	n
Cc1ccc(N=C2NC(=O)/C(=C/C=C/c3ccco3)S2)cc1	n	n	n	n	n	4.47µM
COC(=O)C1=C(C(=O)OC)[C@@H]2N(C)c3ccc(OC)cc3[C@@]23C[C@@H](C(=O)OC)N(C(=O)COCc2ccccc2)C3=N1	n	n[17.5 µM]	n	x	n[11.4 µM]	n[13.5 µM]
O=C(COc1ccc([N+](=O)[O-])cc1Cl)N1CCOCC1	x	n	n	x	x	x
COCCSc1ccccc1C(=O)NCC1CCCO1 (configuration not stated)	n	n	n	n	n	n
COc1ccc(CCCc2nnc(SCC(=O)Nc3ccccc3F)o2)cc1	x	n	n	x	x	u
COC(=O)c1ccccc1NC(=O)C1CC(=O)N(c2ccc(C)c(C)c2)C1 (configuration not stated)	n	n	n	u	n	17.8µM
Cc1cc(O)c(C)c2c1CC[C@H]1[C@H](C)C(=O)O[C@H]21	n	n	n	x	x	n

High-throughput results as filed in PubChem BioAssay.
